Screening data (PubChem BioAssay)
Compounds with a hit are over-represented: about 12% of the library has one in this group of screens.
G9a inh = inhibitors of human histone lysine methyltransferase G9a; Q96KQ7; G9a H3K9 monomethylation, AlphaScreen, 2 h; Potency, µM (series often up to 102 µM), most hits filed as inhibitors; actives 8.8% (n = 350,000); note: nearly all actives have a fitted effect of over 75% in size
Target sequence (Q96KQ7 913-1193 limits assumed): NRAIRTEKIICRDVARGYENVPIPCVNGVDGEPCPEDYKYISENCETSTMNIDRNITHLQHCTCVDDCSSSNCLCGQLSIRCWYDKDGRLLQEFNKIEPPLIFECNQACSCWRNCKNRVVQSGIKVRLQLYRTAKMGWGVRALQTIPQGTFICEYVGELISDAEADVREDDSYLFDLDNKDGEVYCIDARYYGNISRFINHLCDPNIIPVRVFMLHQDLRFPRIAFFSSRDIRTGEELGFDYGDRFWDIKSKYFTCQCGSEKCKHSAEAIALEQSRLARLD
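Using a bead-based AlphaScreen, monomethylated H3K9 product from 2 h room-temperature reactions (G9a 20 nM, peptide 500 nM, SAM 20 uM) was detected with 0.5 ug/mL rabbit anti-H3K9me1 antibody.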
JMJD2A Tudor inh = JMJD2A Tudor domain (human) inhibition. Potency, µM (doses to about 114 µM), most hits filed as inhibitors. AlphaScreen JMJD2A-Tudor / H3K4me3 peptide binding. O75164. actives 4.4% (n = 390,000); note: nearly all actives have a fitted effect of over 50% in size
Sfp inh = inhibitors of Bacillus subtilis Sfp phosphopantetheinyl transferase; Biochemical Sfp PPTase activity, qHTS; Potency, µM, actives largely listed as inhibitors; actives 3.5% (n = 310,000); AID 1490;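 note: the enzyme is Sfp with the accession as filed and its product quenches rhodamine fluorescence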
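Reaction rates are the 30-min fluorescence difference (ex 525, em 598 nm) in wells containing 15 nM Sfp, 5 uM rhodamine-CoA and 12.5 uM BHQ-2-YbbR at pH 7.6 with 10 mM MgCl2.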
HP1b chromo inh = blocks HP1-beta chromodomain binding to methylated histone tails; actives 0.56% (n = 390,000); AlphaScreen HP1-beta / biotin-H3K9me3 peptide binding; Potency, µM (series often up to 114 µM), actives largely listed as inhibitors; P83916; note: nearly all actives have a fitted effect of over 70% in size
Target sequence (P83916 whole entry, looked up): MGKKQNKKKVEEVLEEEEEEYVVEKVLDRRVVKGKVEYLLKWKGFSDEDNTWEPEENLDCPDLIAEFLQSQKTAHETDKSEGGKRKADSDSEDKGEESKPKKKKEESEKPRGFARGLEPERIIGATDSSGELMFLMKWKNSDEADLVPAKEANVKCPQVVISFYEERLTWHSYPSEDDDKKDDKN
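HP1-beta protein (50 nM final) preincubated 30 min at room temperature with biotinylated H3(1-18)K9me3 peptide (50 nM) in PBS pH 7.4, 0.01% Tween-20, then compound added for 30 min. AlphaScreen streptavidin donor/nickel chelate acceptor beads (10 ug/mL final), 30 min dark, luminescence read.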
BAZ2B inh = inhibitors of human BAZ2B bromodomain; Q9UIF8; AlphaScreen BAZ2B-H3K14Ac peptide displacement; Potency, µM (highest dose often 114 µM), most hits filed as inhibitors; actives 4.4% (n = 360,000); AID 504333; note: nearly all actives have a fitted effect of over 60% in size
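AlphaScreen displacement: compounds (up to 110uM) incubated 30 min at room temperature with a preformed 50 nM BAZ2B/50 nM biotinylated H3K14Ac peptide complex in PBS pH 7.4 with Tween-20. Donor and acceptor beads at 10 ug/mL final added, 20 min light-protected before reading.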
Hits are given with their value; . = inactive; ? = inconclusive; / = no result given; [ ] = dose if it differs, or a comment. Calls come from the whole dose curve; as a rule, active = well fitted curve in the direction sought with a large enough effect; inconclusive = small, poorly fitted or top-dose-only effect, or another doubt; inactive = no such curve, though single readings can be large; an effect the other way counts as inactive or inconclusive.

SMILES	G9a inh	JMJD2A Tudor inh	Sfp inh	HP1b chromo inh	BAZ2B inh
Cc1nonc1C(=O)N1CCCC(Nc2ccc(C(C)C)cc2)C1 (configuration not stated)	35µM	.	.	.	?
O=C(Nc1ccccc1)C(=O)Nc1ccccn1	.[0.501 µM]	.	.	.	.
CCCCN(C)S(=O)(=O)c1ccc(NC2=NS(=O)(=O)c3ccccc32)cc1	.	.	/	.	.
Oc1c(C=NCc2ccncc2)sc2ccccc12	?	.[11.4 µM]	28.2µM	.	?
COCC1CCCCN1C(=O)c1ccc(OC2CCN(CCc3ccccc3)CC2)cc1 (configuration not stated)	.	.	.	.	.
C[C@@H]1/C=C\CC(=O)OC[C@H](C)C(=O)N2CCC[C@@H]2C(=O)OC1	/	/	.	/	/
Cc1cccc(NC(=O)c2nc[nH]c2C(=O)N2CCC(C)CC2)c1	.[0.501 µM]	.	/	.	.
C=CCOc1ccc2c(c1)c(=O)cc(C(=O)O)n2CC	45µM	.	.	.	.
COc1cc(-c2cc3n(C)c(C)c(CCC(=O)NCc4ccccc4)c(=O)n3n2)cc(OC)c1OC	.	.	/	.	.
N#Cc1cccc(CS(=O)(=O)c2ccccc2)c1	/	/	.	/	/
CCOC(=O)C1CCN(CC(=O)Nc2cc(S(=O)(=O)N3CCOCC3)ccc2C)CC1	22.4µM	3.98µM	.	70.8µM	79.4µM
O=[N+]([O-])c1ccc2nc(-c3ccccc3)oc2c1	40µM	.	.	.	.
C=CCn1c(O)c(N=NC(=O)c2ccccc2NS(=O)(=O)c2cccs2)c2ccccc21	45µM	.	.	.	.
Cc1ccc(NC(=O)Nc2cn(C)c(=O)c3ccccc23)c(Cl)c1	?	.	/	.	.
Cc1nn(C(=O)c2ccccc2)c(C)c1Sc1ccc(Cl)cc1	.	.	/	.	.
CCOc1ccccc1N1CCN(C(=S)NCc2ccco2)CC1	50µM	.	.	.	.
CCCN1CNc2c(c(=O)[nH]c(=S)n2CCc2cccc(OC)c2)C1	/	.	/	.	/
Cc1cc(N2C(=O)C(O)=C(C(=O)c3ccco3)C2c2cccc(O)c2)no1 (configuration not stated)	?	.	.	.	?
O=C(CCN1C(=O)/C(=C\c2ccccc2F)SC1=S)Nc1ccc(C(=O)O)c(O)c1	79µM	/	.	/	?
COc1ccc(/C=N/NC(=O)CN2CCCc3ccccc32)c(OC)c1	?	50µM	.	?	50µM
O=C(Nc1ccccc1)Nc1ccc2snnc2c1	.	.[11.4 µM]	.	.	.
Cc1ccccc1CNC(=O)c1sc2ncnc(N(C)C3CCCCC3)c2c1C	.	.	/	.	.
COC(=O)CCNC(=O)N1CCN(c2nnc(C)c3c(C)n(-c4ccccc4)nc23)CC1	.	.	/	.	.
CCn1c(SCc2nc3scc(-c4ccccc4)c3c(=O)[nH]2)nnc1-c1ccc(Cl)cc1	.	.	.	.	.
Cc1cccc(C)c1Nc1c(-c2ccccn2)nc2ccccn12	40µM	45µM	.	?	25µM
SMILES	G9a inh	JMJD2A Tudor inh	Sfp inh	HP1b chromo inh	BAZ2B inh
CCN(CC)c1ccc(-c2nnc(SCC(=O)Nc3ccccc3C#N)n2-c2ccccc2)cc1	10µM	.	.	.	.
CCOC(=O)C1CCCCN1Cc1cccc(OCc2ccccc2)c1 (configuration not stated)	/	10µM	?	?	?
CN(C)S(=O)(=O)c1cccc(NC(=O)CSc2nc3ccccc3n2-c2ccccc2)c1	79µM	.	.	.	.
CCS(=O)(=O)n1nc(-c2ccc(Cl)cc2)nc1SC	.	.	56µM	.	.
COc1ccc(N2CC(O)=C(c3nc(-c4ccc(F)cc4)cs3)C2=N)cc1Cl	.	39.8µM	.	.	.
O=C(Nc1cccc(F)c1)c1ccccc1-c1ccccc1	.	.	.	.	.
CCCN1C(=O)/C(=C2\SC(N3CCCCC3)=NC2=O)c2ccccc21	22µM	40µM	?	.	16µM
CCOc1ccc(OCCC(=O)OCC(=O)N2CCN(S(=O)(=O)c3ccc(C)cc3)CC2)cc1	56µM	.	/	.	.
CCOc1ccccc1NC(=O)CSc1nnc2ccc(-c3ccncc3)nn12	.	.[11.4 µM]	.	.	.
CCOc1ccccc1NC(=O)c1ccc(S(=O)(=O)N2CCOCC2)cc1	.	.	.	.	.
Cc1ccccc1Cn1c(=O)n(Cc2ccco2)c(=O)c2oc3ccccc3c21	.	.	/	.	.
O=C(CS(=O)c1ccc(C(F)(F)F)cc1[N+](=O)[O-])Oc1ccccc1 (configuration not stated)	50µM	.[11.4 µM]	.	.	?
